In PubChem BioAssay (NCATS):
Results filed as inconclusive are left out. Some compounds were tested as several samples or in several runs, with calls that do not always agree. Active and inactive are the calls of the source. Unless noted, the call rests on the fitted dose curve; in most records, active means well fitted curve in the direction sought with a large enough effect; inconclusive means small, poorly fitted or top-dose-only effect, or another doubt; inactive means no such curve, though single readings can be large; an effect the other way counts as inactive or inconclusive.

How the values were obtained:
[1] = system: Zika virus NS2B-NS3 protease (linked construct); experiment: Primary screen NINDS Rhodamine qHTS for Zika virus inhibitors (AID 1347160); further: potency means the concentration at half of the fitted maximal effect; nearly all actives have a fitted effect of over 55% in size
Method in brief: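 Aprotinin served as in-plate control. Conditions: 25 nM linked NS2B-NS3, pH 8.0 Tris buffer, titrated compounds, 15 min preincubation and 15 min reaction with 1.5 microM Rhod110 substrate at room temperature.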

[2] = OV-KATE Cancer Cell Toxicity qHTS against the NCATS CANVASS Library (AID 1347345); further: on the % scale 0 is the no-effect control and ±100 the full control effect
Method in brief: (§1)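 Viability read-out: CellTiter-Glo luminescence after 72 h compound exposure at 37 °C/5% CO2. Cells plated at 1000/well, 4 h pre-incubation; 11-point titration. Bortezomib served as control.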

[3] = UWB1.289 Cancer Cell Toxicity qHTS against the NCATS CANVASS Library (AID 1347347); further: potency means the concentration at half of the fitted maximal effect; nearly all actives have a fitted effect of over 60% in size
Method in brief: as §1

[4] = OV-SAHO Cancer Cell Toxicity qHTS against the NCATS CANVASS Library (AID 1347348); further: nearly all actives have a fitted effect of over 55% in size; further: potency means the concentration at half of the fitted maximal effect
Method in brief: as §1

[5] = Panc-1005 Cancer Cell Toxicity qHTS against the NCATS CANVASS Library (AID 1347349); further: on the % scale 0 is the no-effect control and ±100 the full control effect; nearly all actives have a fitted effect of over 60% in size
Method in brief: as §1

[6] = G06 Cancer Cell Toxicity qHTS against the NCATS CANVASS Library (AID 1347368); further: on the % scale 0 is the no-effect control and ±100 the full control effect; nearly all actives have a fitted effect of over 60% in size
Method in brief: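 Viability measured by CellTiterGlo ATP luminescence after 72 hr at 37C, 5% CO2. Canine G06 glioma cells plated at 500/well. Compounds tested as 11-point qHTS titrations.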

[7] = MCF7 Cancer Cell Toxicity qHTS against the NCATS CANVASS Library (AID 1347369); further: on the % scale 0 is the no-effect control and ±100 the full control effect
Method in brief: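 Cytotoxicity was measured as CellTiterGlo luminescence (ATP) after 72 h at 37 °C. The cells were MCF7 at 500 per well, with an 11-point compound concentration series.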

[8] = qHTS for Antimalaria activity screened against the NCATS CANVASS Library (AID 1347380); further: potency means the concentration at half of the fitted maximal effect; nearly all actives have a fitted effect of over 40% in size
Method in brief: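 SYBR Green fluorescence at 485/535 nm was read 18 hr after lysis. This followed a 72 hr incubation at 37C in 5% O2, 5% CO2 of Dd2-infected erythrocytes (0.3% parasitemia, 2.5% final hematocrit) with compounds titrated over 11 concentrations.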

[9] = qHTS for inhibitors of ER calcium dysfunction: SERCaMP assay screened against the NCATS CANVASS Library (AID 1347393); further: potency means the concentration at half of the fitted maximal effect; nearly all actives have a fitted effect of over 40% in size
Method in brief: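 qHTS in SH-SY5Y reporter cells: 16 h compound pretreatment, 4 h thapsigargin, then secreted Gaussia luciferase measured by luminescence.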

[10] = Primary qHTS to identify inhibitors of SARS-CoV-2 cell entry (AID 1645846; calls by dose curve; further: nearly all actives have a fitted effect of over 45% in size; further: potency means the concentration at half of the fitted maximal effect); conditions: SARS-CoV-2 pseudovirus cell entry assay, luminescence; activity change, negative = inhibition: at 57.1 µM (top of the series) unless noted
Method in brief: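 Entry measured by luciferase signal 48 h after adding SARS-CoV-2-S pseudotyped MLV particles to HEK293-ACE2 cells preincubated 1 h with compounds. Normalisation: bald particles and spike particles.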

[11] = Primary qHTS for inhibitors of nuclear receptor binding SET domain protein 2 (NSD2) in an isogenic RCH-ACV NSD2 p.E1099K mutant (9B) (AID 1645876); further: nearly all actives have a fitted effect of over 70% in size; further: potency means the concentration at half of the fitted maximal effect
[12] = biological target: Phospholipid hydroperoxide glutathione peroxidase GPX4 (Homo sapiens) (UniProt P36969); experiment: Primary qHTS Assay for Inhibitors of Recombinant Selenoprotein Glutathione Peroxidase 4 (GPX4) (AID 1845192); further: nearly all actives have a fitted effect of over 65% in size; on activity change, negative = inhibition: on the % scale 0 is the no-effect control and ±100 the full control effect
Method in brief: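 qHTS, GR-coupled: GPX4 200 nM + cpd 30 min RT → GSH 1 mM, NADPH 0.5 mM, GR 100 nM → CHP 0.5 mM start; fluor 340/450 at t0 and t15 min; no-enzyme wells as control.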

[13] = qHTS assay to identify inhibitors of the type 1 interferon - major histocompatibility complex class I in skeletal muscle: Counter screen cell viability and HiBit confirmation (AID 1347412); conditions: iHSKM muscle cells + IFN-b, HiBiT or CellTiter-Glo, 24 h; for activity change, negative = inhibition: at 45.9 µM (top of the series); further: potency means the concentration at half of the fitted maximal effect; on activity change, negative = inhibition: on the % scale 0 is the no-effect control and ±100 the full control effect; on all read-outs here: nearly all actives have a fitted effect of over 60% in size
Method in brief: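 After 24 h with human IFN-beta (4 ng/ml) and compound titrations (top 46 uM final, 1:3, 12 points), HLA-B HiBit myoblasts were lysed for either Nano-Glo HiBiT luminescence or CellTiter Glo viability on paired plates.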

Chain of Phospholipid hydroperoxide glutathione peroxidase GPX4 (Homo sapiens) (P36969 whole entry, looked up): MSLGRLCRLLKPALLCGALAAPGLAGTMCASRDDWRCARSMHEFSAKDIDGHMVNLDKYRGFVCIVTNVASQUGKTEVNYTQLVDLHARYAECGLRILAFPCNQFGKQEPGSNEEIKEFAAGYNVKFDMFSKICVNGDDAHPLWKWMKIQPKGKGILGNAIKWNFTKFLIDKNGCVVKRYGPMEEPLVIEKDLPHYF

CO[C@@]12c3c(C)cc(O)c4c(=O)occ(c34)C(=O)[C@@H]1[C@]13COC(=O)c4c(O)cc(C)c(c41)C(=O)[C@H]2[C@@H]3OC(C)=O
Potency [1]: 3110 nM (active)
Potency [2]: inactive
Potency [3]: 5940 nM (active)
Potency [4]: inactive
Potency [5]: inactive
Potency [6]: inactive
Potency [7]: inactive
Potency [8]: 7.5 nM (active)

C/C=C/[C@@H]1[C@H]2C[C@@H](C)CC[C@@H]2C(C)=C[C@H]1C(=O)c1c(O)c(-c2ccc(O)cc2)c[nH]c1=O
Potency [1]: 22000 nM (active)
Potency [3]: 21100 nM (active)
Potency [4]: 23600 nM (active)
Potency [7]: inactive
Potency [9]: 19300 nM (active)

CC(=O)OC[C@H]1O[C@@H]([S-])[C@H](OC(C)=O)[C@@H](OC(C)=O)[C@@H]1OC(C)=O.CC[PH+](CC)CC.[Au]
Potency [10]: 1260 nM (active)
Potency [11]: 742 nM (active)
Potency [12]: inactive
Potency ([13]; HiBiT): 1110 nM (active)

CN1C(=O)[C@@H](NC(=O)[C@H](CCC(F)(F)F)[C@H](CCC(F)(F)F)C(N)=O)N=C(c2ccccc2)c2ccccc21
activity change, negative = inhibition [10]: -8.27%
Potency [11]: inactive

C/C=C(\C)C(=O)N[C@@H](c1ccccc1)[C@@H](O)C(=O)O[C@H]1C[C@@]2(O)[C@@H](OC(=O)c3ccccc3)[C@@H]3[C@]4(OC(C)=O)CO[C@@H]4C[C@H](O)[C@@]3(C)C(=O)[C@H](OC(C)=O)C(=C1C)C2(C)C
activity change, negative = inhibition [10]: -81.8%
Potency [11]: 26.3 nM (active)

COc1cc(C)[nH]c(=O)c1CNC(=O)c1c(C)n([C@H](C)C2CCN(CC(F)(F)F)CC2)c2ccccc12
activity change, negative = inhibition [10]: 4.42%

CC1(C)CC[C@]2(NC(=O)C(C)(F)F)CC[C@]3(C)[C@H](C(=O)C=C4[C@@]5(C)C=C(C#N)C(=O)C(C)(C)[C@@H]5CC[C@]43C)[C@@H]2C1
Potency [10]: 1000 nM (active)
Potency [12]: inactive
Potency ([13]; HiBiT): 1570 nM (active)

CC(C)(NC(=O)O[C@@H]1CN2CCC1CC2)c1csc(-c2ccc(F)cc2)n1
Potency [12]: inactive

CC(C)(O)/C=C\C(=O)[C@](C)(O)[C@H]1[C@H](O)C[C@]2(C)[C@@H]3CC=C4[C@@H](C=C(O)C(=O)C4(C)C)[C@]3(C)C(=O)C[C@@]12C
Potency [10]: 794 nM (active)
Potency [11]: 52.5 nM (active)
Potency [12]: inactive
Potency ([13]; HiBiT): 6250 nM (active)
activity change, negative = inhibition ([13]; Viability): 186% (inactive)

COC12C(COC(N)=O)C3=C(C(=O)C(C)=C(N)C3=O)N1CC1C2N1C (stereo unspecified)
Potency [11]: 1660 nM (active)

C[C@@]12OC(=O)[C@]1([C@@H](O)[C@@H]1C=CCCC1)NC(=O)[C@@H]2CCCl
activity change, negative = inhibition [10]: -97.7%
Potency [11]: 118 nM (active)
Potency [12]: inactive
Potency ([13]; HiBiT): 176 nM (active)

CO/C1=C/C(C)=C\[C@@H](C)[C@@H](O)[C@@H](C)C/C(C)=C\C=C/[C@H](OC)[C@@H]([C@@H](C)[C@@H](O)[C@H](C)[C@@]2(O)C[C@@H](O)[C@H](C)[C@@H](C(C)C)O2)OC1=O
Potency [10]: 1580 nM (active)
Potency [11]: 49.4 nM (active)

Cc1c(N)nc([C@H](CC(N)=O)NC[C@@H](N)C(N)=O)nc1C(=O)N[C@H](C(=O)N[C@@H](C)[C@H](O)[C@@H](C)C(=O)N[C@@H](C(=O)NCCc1nc(-c2nc(C(=O)NCCC[S+](C)C)cs2)cs1)[C@@H](C)O)C(O[C@H]1O[C@H](CO)[C@H](O)[C@@H](O)[C@H]1O[C@H]1O[C@H](CO)[C@@H](O)[C@H](OC(N)=O)[C@@H]1O)c1cnc[nH]1 (stereo partly specified)
Potency [10]: 1120 nM (active)
activity change, negative = inhibition [10]: -97.2%
Potency [11]: inactive

C[C@@H]1CC[C@@]2(OC1)O[C@H]1C[C@H]3[C@@H]4CC=C5C[C@@H](O[C@@H]6O[C@H](CO)[C@@H](O[C@@H]7O[C@@H](C)[C@H](O)[C@@H](O)[C@H]7O)[C@H](O)[C@H]6O[C@@H]6O[C@@H](C)[C@H](O)[C@@H](O)[C@H]6O)CC[C@]5(C)[C@H]4CC[C@]3(C)[C@H]1[C@@H]2C
Potency [10]: 12600 nM (active)
Potency [11]: 2350 nM (active)
Potency [12]: inactive
Potency ([13]; HiBiT): 22200 nM (active)
Potency ([13]; Viability): 17600 nM (active)

COC(=O)[C@@]12OC[C@]34[C@H]([C@@H](O)[C@@H]1O)[C@@]1(C)CC(=O)C(O)=C(C)[C@@H]1C[C@H]3OC(=O)[C@H](OC(=O)/C=C(\C)C(C)C)[C@@H]24
activity change, negative = inhibition [10]: -94.1%
Potency [11]: 296 nM (active)
Potency [12]: inactive
Potency ([13]; HiBiT): 88.3 nM (active)
activity change, negative = inhibition ([13]; Viability): -8.02% (inactive)
